# The antibiotic and cytotoxicity screens of Wong et al. (2023)
# The whole screen tested about 39,000 compounds, of which about 3,300 (8.5%) were called active. The entries come from a sample that favours actives as a whole.
# System: HepG2
# Assay: cytotoxicity call (relative viability < 0.9)
# Conditions: 10 µM
row,Structure (SMILES),cytotoxicity call
1,C[C@H](CO)N1C[C@H](C)[C@H](CN(C)Cc2ccc(C(=O)O)cc2)Oc2ccc(NC(=O)Nc3cccc4ccccc34)cc2C1=O,inactive
2,O=C(C[C@H]1C[C@@H]2c3cc(NC(=O)C4CCOCC4)ccc3O[C@@H]2[C@@H](CO)O1)NCCN1CCCCC1,inactive
3,CS(=O)(=O)N1C[C@H](O)COC[C@@H]2O[C@@H](CC(=O)NCCc3ccncc3)CC[C@H]21,inactive
4,C[C@@H]1CN([C@@H](C)CO)C(=O)c2cc(NS(=O)(=O)c3cn(C)cn3)ccc2O[C@@H]1CN(C)S(=O)(=O)c1ccc(Cl)cc1,inactive
5,C[C@@H]1CN([C@H](C)CO)C(=O)c2cc(NS(=O)(=O)c3ccc(Cl)cc3)ccc2O[C@@H]1CN(C)Cc1ccc(C(=O)Nc2ccccc2N)cc1,inactive
6,C[C@@H]1CN([C@H](C)CO)S(=O)(=O)c2ccc(C#Cc3cccnc3)cc2O[C@@H]1CN(C)C(=O)Nc1ccc2c(c1)OCO2,inactive
7,C[C@@H]1CN([C@H](C)CO)C(=O)Cc2cc(NC(=O)Nc3ccc(F)cc3)ccc2O[C@H]1CN(C)CC1CCCCC1,active
8,C[C@H]1CCCCO[C@@H](CN(C)C(=O)Nc2ccc(C(F)(F)F)cc2)[C@@H](C)CN([C@@H](C)CO)C(=O)c2cc(NC(=O)c3ccccc3)ccc2O1,inactive
9,Cc1ccc(S(=O)(=O)N(C)C[C@H]2Oc3ccc(NC(=O)Nc4ccc(C(F)(F)F)cc4)cc3C(=O)N([C@@H](C)CO)C[C@H]2C)cc1,active
10,C[C@H](CO)N1C[C@H](C)[C@H](CN(C)Cc2cccc(C(F)(F)F)c2)Oc2ncc(-c3ccccc3)cc2C1=O,inactive
11,C[C@H]1CN([C@@H](C)CO)C(=O)c2c(c3ccccc3n2C)-c2ccccc2CO[C@@H]1CN(C)Cc1cccc(C(=O)O)c1,inactive
12,CN1CCN(C2=Nc3ccccc3Oc3ccc(Cl)cc32)CC1.O=C(O)CCC(=O)O,inactive
13,C[C@@H]1CCCCO[C@H](CN(C)S(C)(=O)=O)[C@@H](C)CN([C@H](C)CO)C(=O)c2cc(NS(=O)(=O)c3ccccc3)ccc2O1,inactive
14,C[C@@H]1CCCCO[C@H](CN(C)C(=O)Nc2ccc(C(F)(F)F)cc2)[C@@H](C)CN([C@H](C)CO)C(=O)c2cc(NS(C)(=O)=O)ccc2O1,inactive
15,C[C@@H]1CN([C@@H](C)CO)C(=O)c2cc(NC(=O)Nc3cccc4ccccc34)ccc2O[C@H]1CN(C)Cc1ccc(Oc2ccccc2)cc1,inactive
16,C[C@H]1CN([C@@H](C)CO)C(=O)c2cccc(NC(=O)Nc3ccc(F)cc3)c2O[C@@H]1CN(C)Cc1ccc(Cl)c(Cl)c1,inactive
17,O=C1CN(S(=O)(=O)Cc2ccccc2)C[C@H]2[C@@H](c3ccc(C#Cc4ccc(F)cc4)cc3)[C@H](CO)N12,inactive
18,O=C(Nc1ccn([C@H]2O[C@H](CO)[C@@H](O)[C@@H]2O)c(=O)n1)c1ccccc1,inactive
19,C=CCNC(=O)[C@H]1[C@@H]2C(=O)O[C@@H](c3ccccc3)[C@@H](c3ccccc3)N2[C@@H](c2ccc(OCCO)cc2)[C@]12C(=O)N(C(=O)OCCOC)c1ccc(C#CC3(O)CCCCCC3)cc12,inactive
20,O=C(C[C@H]1CC[C@H](NC(=O)Cc2ccccn2)[C@H](CO)O1)NCCc1ccncc1,inactive

row,Structure (SMILES),cytotoxicity call
1,COc1ccc(NC(=O)Nc2ccc3c(c2)CC(=O)N([C@@H](C)CO)C[C@@H](C)[C@@H](CN(C)Cc2ccc(Cl)c(Cl)c2)O3)cc1,active
2,C[C@H](CO)N1C[C@H](C)[C@H](CN(C)C(=O)Nc2cccc3ccccc23)Oc2ccc(NC(=O)C3CCCCC3)cc2C1=O,inactive
3,C[C@H]1CN([C@@H](C)CO)S(=O)(=O)c2ccc(C#Cc3ccncc3)cc2O[C@@H]1CN(C)C(=O)Nc1ccc2c(c1)OCO2,active
4,C[C@H](CO)N1C[C@H](C)[C@H](CN(C)Cc2ccncc2)Oc2c(NS(=O)(=O)c3ccc(F)cc3)cccc2C1=O,inactive
5,O=C(C=Cc1ccc(O)c(O)c1)C=C(O)C=Cc1ccc(O)c(O)c1,active
6,C[C@H]1CN([C@@H](C)CO)C(=O)c2cc(NS(=O)(=O)c3ccc(Cl)cc3)ccc2O[C@@H]1CN(C)Cc1ccc(C(F)(F)F)cc1,inactive
7,C[C@@H]1CN([C@H](C)CO)S(=O)(=O)c2ccc(-c3cccc(F)c3)cc2O[C@@H]1CN(C)S(C)(=O)=O,inactive
8,COc1ccc(NC(=O)N(C)C[C@@H]2OCCCC[C@H](C)Oc3ccc(NS(=O)(=O)c4ccc(Cl)cc4)cc3C(=O)N([C@H](C)CO)C[C@@H]2C)cc1,inactive
9,O=C(N[C@H]1CC=CC[C@H](CC(=O)N(CCO)Cc2ccccc2)C(=O)N[C@@H](Cc2ccccc2)COC1=O)OCC1c2ccccc2-c2ccccc21,active
10,C[C@@H]1CCCCO[C@@H](CN(C)C(=O)Nc2ccc3c(c2)OCO3)[C@@H](C)CN([C@@H](C)CO)C(=O)c2cc(NC(=O)Nc3ccc(C(F)(F)F)cc3)ccc2O1,inactive
11,COc1ccc(S(=O)(=O)N(C)C[C@H]2Oc3c(NC(=O)NC(C)C)cccc3C(=O)N([C@H](C)CO)C[C@@H]2C)cc1,inactive
12,C[C@@H]1CN([C@@H](C)CO)C(=O)c2cccc(NC(=O)Nc3ccc(C(F)(F)F)cc3)c2O[C@@H]1CN(C)C(=O)Nc1ccc(C(F)(F)F)cc1,active
13,O=C(NC[C@@H](O)CO)[C@]1(Cc2ccccc2)N=C(c2ccc(OCCCO)cc2)O[C@@H]1c1ccccc1,inactive
14,C[C@H]1CN([C@@H](C)CO)C(=O)Cc2cc(NC(=O)Nc3cccc4ccccc34)ccc2O[C@H]1CN(C)S(=O)(=O)c1cccs1,inactive
15,C[C@H]1CCCCO[C@H](CN(C)C(=O)NC2CCCCC2)[C@@H](C)CN([C@@H](C)CO)C(=O)c2cc(NC(=O)C3CCCCC3)ccc2O1,inactive
16,CC[C@@](N)(C(=O)O)c1ccccc1,inactive
17,CCOC(=O)c1cc2c(c(-c3ccccc3)n1)[C@@H](CCO[Si](C)(C)C(C)(C)C)N([S@](=O)C(C)(C)C)C2,inactive
18,Cc1ccc(S(=O)(=O)Nc2ccc3c(c2)C(=O)N([C@H](C)CO)C[C@H](C)[C@H](CN(C)CC2CCCCC2)OCCCC[C@H](C)O3)cc1,active
19,COc1ccc(NC(=O)Nc2ccc3c(c2)C(=O)N([C@@H](C)CO)C[C@@H](C)[C@@H](CN(C)S(=O)(=O)c2ccc(F)cc2)OCCCC[C@H](C)O3)cc1,inactive
20,COc1ccc(S(=O)(=O)Nc2ccc3c(c2)CC(=O)N([C@@H](C)CO)C[C@H](C)[C@@H](CN(C)Cc2ccncc2)O3)cc1,inactive

row,Structure (SMILES),cytotoxicity call
1,C[C@H](CO)N1C[C@H](C)[C@H](CN(C)CC2CCCCC2)Oc2ccc(NC(=O)Nc3ccc(F)cc3)cc2CC1=O,active
2,C[C@H](CO)N1C[C@H](C)[C@H](CN(C)C(=O)Nc2ccc(F)cc2)OCCCC[C@H](C)Oc2ccc(NC(=O)CCCN(C)C)cc2C1=O,inactive
3,C[C@H](CO)N1C[C@H](C)[C@H](CN(C)S(=O)(=O)c2ccc3ccccc3c2)OCc2cn(nn2)CCCC1=O,inactive
4,COc1ccc(C#Cc2cnc3c(c2)C(=O)N([C@H](C)CO)C[C@H](C)[C@H](CN(C)S(=O)(=O)c2ccc(C#N)cc2)O3)cc1OC,inactive
5,O=C(C[C@H]1CC[C@@H]2[C@H](COC[C@H](O)CN2CC2CCOCC2)O1)N1CCOCC1,inactive
6,C[C@H](CO)N1C[C@H](C)[C@@H](CN(C)C(=O)Nc2ccccc2)Oc2ccc(NC(=O)CCCCCC(=O)Nc3ccccc3N)cc2CC1=O,inactive
7,COc1ccc(S(=O)(=O)Nc2cccc3c2O[C@@H](CN(C)Cc2ccc(Oc4ccccc4)cc2)[C@@H](C)CN([C@@H](C)CO)C3=O)cc1,inactive
8,C[C@@H]1CN([C@H](C)CO)C(=O)Cc2cc(NC(=O)Nc3ccc(C(F)(F)F)cc3)ccc2O[C@@H]1CN(C)Cc1ccncc1,active
9,C[C@H]1CN([C@@H](C)CO)C(=O)c2cc(NS(C)(=O)=O)ccc2O[C@@H]1CN(C)S(=O)(=O)c1ccccc1,inactive
10,C[C@H](CO)N1C[C@H](C)[C@H](CN(C)C(=O)Nc2cccc3ccccc23)Oc2ccc(NC(=O)NC3CCCCC3)cc2CC1=O,inactive
11,CCCNC(=O)Nc1ccc2c(c1)OC[C@@H](C)N(Cc1ccc(-c3ccccn3)cc1)C[C@@H](C)[C@H](OC)CN(C)C2=O,inactive
12,COc1ccc2c3c([nH]c2c1)[C@H](CO)N(C[C@]13CCN(CC1)S(=O)(=O)C)C(=O)Nc1ccc(cc1)F,inactive
13,COc1ccc(S(=O)(=O)N(C)C[C@@H]2Oc3c(NC(=O)Nc4c(C)noc4C)cccc3C(=O)N([C@H](C)CO)C[C@@H]2C)cc1,inactive
14,C[C@@H]1CN([C@@H](C)CO)C(=O)c2cc(NC(=O)Nc3ccccc3)ccc2O[C@@H](C)CCCCO[C@H]1CN(C)C(=O)Cc1ccccc1,inactive
15,Cc1noc(C)c1S(=O)(=O)N(C)C[C@H]1OCCCC[C@@H](C)Oc2ccc(NC(=O)Nc3ccccc3)cc2C(=O)N([C@@H](C)CO)C[C@@H]1C,active
16,C[C@H](CO)N1C[C@H](C)[C@@H](CN(C)C(=O)Nc2ccccc2)Oc2c(NS(=O)(=O)c3cn(C)cn3)cccc2C1=O,inactive
17,Cc1ccc(S(=O)(=O)N(C)C[C@@H]2Oc3c(NC(=O)Nc4cccc5ccccc45)cccc3C(=O)N([C@@H](C)CO)C[C@H]2C)cc1,inactive
18,COc1ccc(S(=O)(=O)Nc2ccc3c(c2)C(=O)N([C@@H](C)CO)C[C@H](C)[C@@H](CN(C)C(=O)Nc2cccc4ccccc24)OCCCC[C@H](C)O3)cc1,inactive
19,C=CC(C)(O)CCC1C(C)(O)CCC2C(C)(C)CCCC21C (centres undefined),inactive
